Assay outcomes: PubChem BioAssay, several laboratories
In the library only some 3.9% were active in any assay of this set; here they are far more common.
Anthrax LF prot: inhibitors of Bacillus anthracis lethal factor protease. P15917. multiplex microsphere protease cleavage assay, LF. hit rate 0.12% among 360,000. inhibition, % at 10 µM
SARS 3CLpro inh: SARS-CoV 3CLpro protease inhibition; P0C6X7; recombinant SARS-CoV 3CLpro, quenched FRET peptide cleavage; inhibition, % at 6 µM; hit rate 0.14% among 290,000; in the data active = inhibition above about 12%
Bead autofluor: flagged as autofluorescent in microsphere protease counterscreen; compound autofluorescence counterscreen, microsphere flow cytometry; hits give high values; fluorescence intensity (no concentration beside the values); hit rate 3.1% among 360,000; AID 624483; in the data active = fluorescence intensity above about 16000; inconclusive = no clear call, values can overlap the other calls
BoNT A protease: blocks Botulinum neurotoxin A light chain protease; multiplex microsphere protease substrate cleavage, flow cytometry; inhibition, % at 10 µM; hit rate 0.17% among 360,000; AID 588499
VHR inh abs: blocks human VHR1 dual specificity phosphatase; P51452; recombinant VHR phosphatase, pNPP absorbance; inhibition, % at 13.3 µM; hit rate 0.52% among 290,000; AID 1654; in the data active = inhibition above about 50%
BoNT F protease: inhibitors of Botulinum neurotoxin F light chain protease. inhibition, % at 10 µM. hit rate 0.22% among 360,000. AID 588497. Multiplex microsphere protease cleavage assay, flow cytometry; in the data active = inhibition above about 35%, passing the limit was not always enough; inconclusive = no clear call, values can overlap the other calls
Hits are given with their value. Rule as the data show it, unless noted: active = inhibition above about 30%; inconclusive = no clear call, values can overlap the other calls; inactive = below that.

For Cc1nc2ccc(NC(=O)c3cccc(C(F)(F)F)c3)cc2o1 the results were Anthrax LF prot inactive, SARS 3CLpro inh inactive, Bead autofluor 22143, BoNT A protease inactive, VHR inh abs inactive and BoNT F protease inactive.
Screening Cc1nnc(-c2cccc(Br)c2)c2cn(-c3cccc(Br)c3)nc12 returned Anthrax LF prot inactive, SARS 3CLpro inh inactive, Bead autofluor 34824, BoNT A protease inactive, VHR inh abs inactive and BoNT F protease inactive.
Screening COc1ccccc1C(=O)N/C(=C\c1cn(C)c2ccccc12)C(=O)NCCCN1CCOCC1 returned Anthrax LF prot inactive, SARS 3CLpro inh inactive, Bead autofluor inactive, BoNT A protease inactive, VHR inh abs 57.0 and BoNT F protease inactive.
Screening CCOC(=O)N1CCC(NC(=O)c2ccc(CNS(=O)(=O)c3ccc(F)cc3)cc2)CC1 returned Anthrax LF prot inactive, SARS 3CLpro inh inactive, Bead autofluor 17979, BoNT A protease inactive, VHR inh abs inactive and BoNT F protease inactive.
`Cc1c(C(=O)O)oc2c(F)cccc12` gave Anthrax LF prot inactive, SARS 3CLpro inh inactive, Bead autofluor inactive, BoNT A protease inactive, VHR inh abs inactive and BoNT F protease inactive.
For CCC(CC)NCc1ccc(OC)cc1OC the results were Anthrax LF prot inactive, SARS 3CLpro inh inactive, Bead autofluor 22992, BoNT A protease inactive, VHR inh abs inactive and BoNT F protease inactive.
For COC(=O)N/N=C/c1cc(C)n(-c2ccc(Br)cc2)c1C the results were Anthrax LF prot 31, SARS 3CLpro inh inactive, Bead autofluor inactive, BoNT A protease inactive, VHR inh abs inactive and BoNT F protease inconclusive.
For CCc1nnc(NC(=O)CN2C(=O)/C(=C/c3cc(OC)c(OC)c(OC)c3)SC2=S)s1 the results were Anthrax LF prot inactive, SARS 3CLpro inh inactive, Bead autofluor inactive, BoNT A protease inactive, VHR inh abs inactive and BoNT F protease inactive.
Screening Cc1ccc2oc(=O)c3cnn(CC(=O)Nc4cc(-c5cccc(F)c5)no4)c3c2c1 returned Anthrax LF prot inactive, SARS 3CLpro inh inactive, Bead autofluor inactive, BoNT A protease inactive, VHR inh abs inactive and BoNT F protease inactive.
For O=C(CN1CCCC1)N1c2ccccc2C=Cc2ccccc21 the results were Anthrax LF prot inactive, SARS 3CLpro inh inactive, Bead autofluor inactive, BoNT A protease inactive, VHR inh abs inactive and BoNT F protease inactive.
COCCCNC(=O)C(C)N1c2cccc3cccc(c23)S1(=O)=O (stereo not drawn) was read as Anthrax LF prot inactive, SARS 3CLpro inh inactive, Bead autofluor inactive, BoNT A protease inactive, VHR inh abs inactive and BoNT F protease inactive.
O=c1[nH]cnc2c1cnn2Cc1ccccc1 was read as Anthrax LF prot inactive, SARS 3CLpro inh inactive, Bead autofluor 21532, BoNT A protease inconclusive, VHR inh abs inactive and BoNT F protease inactive.
`COc1ccc(OCCCC(=O)NCc2ccco2)cc1` gave Anthrax LF prot inactive, SARS 3CLpro inh inactive, Bead autofluor inactive, BoNT A protease inactive, VHR inh abs inactive and BoNT F protease inactive.
For Cc1ccc(C2(C(F)(F)F)NC(=O)N3CCCN=C3S2)cc1 (stereo not drawn) the results were Anthrax LF prot inactive, SARS 3CLpro inh inactive, Bead autofluor inactive, BoNT A protease inactive, VHR inh abs inactive and BoNT F protease inactive.
`Cc1ccc(Sc2c([N+](=O)[O-])ncn2C)cc1` gave Anthrax LF prot inactive, SARS 3CLpro inh inactive, Bead autofluor inactive, BoNT A protease inactive, VHR inh abs inactive and BoNT F protease inactive.
Cn1cc(CN2CCC(CO)(CCCc3ccccc3)CC2)c(-c2ccccc2)n1 was read as Anthrax LF prot inactive, SARS 3CLpro inh inactive, Bead autofluor inactive, BoNT A protease inactive, VHR inh abs inactive and BoNT F protease inactive.
`CCc1nnc(NC(=O)c2ccc3c(c2)C(=O)N(CC)C3=O)s1` gave Anthrax LF prot inactive, SARS 3CLpro inh inactive, Bead autofluor 23383, BoNT A protease inactive and BoNT F protease inactive.
`COC(=O)c1c(O)c2ccccc2[nH]c1=O` gave Anthrax LF prot inactive, SARS 3CLpro inh inactive, Bead autofluor 19580, BoNT A protease inactive, VHR inh abs inactive and BoNT F protease inactive.
Screening Cc1ccc(C(=O)CN(C(=O)c2ccc(Cl)c(Cl)c2)N2C(=O)C3CCCCC3C2=O)cc1C (stereo not drawn) returned Anthrax LF prot inactive, SARS 3CLpro inh inactive, Bead autofluor 20975, BoNT A protease inconclusive, VHR inh abs inactive and BoNT F protease inactive.
`CSc1ccccc1OCc1cc(C(=O)NC2CCOC2)no1` (stereo not drawn) gave Anthrax LF prot inactive, SARS 3CLpro inh inactive, Bead autofluor inactive, BoNT A protease inactive, VHR inh abs inactive and BoNT F protease inactive.
